# The source made the active and inactive calls.
# Assay: JC-1 mitochondrial signal, unstimulated adipocytes – cell-based, JC-1 fluorescence, 3T3-L1 adipocytes, 24 h, 100 nL compound, profiling panel (AID 1168)
# Conditions: JC-1 mitochondrial fluorescence, higher = more signal, called active from +8 up or from −8 down
# Note: test concentration not given here.
row,Structure (SMILES),z-score
1,Cc1ccc(S[C@]2(C(=O)NCc3ccccc3)CC(=O)N(Cc3ccccc3C(F)(F)F)[C@@H]2c2ccc(CO)cc2)cc1,0.311 (inactive)
2,CCCN1C(=O)[C@]2(CCC(=O)OC(C)(C)C)N=C(c3ccc(OCCCO)cc3)O[C@@H]2c2ccccc21,2.01 (inactive)
3,C[N+](C)(C)CCCC[C@@H]1NC(=O)[C@H]2C[C@@H](C(=O)NCCCCCNC(=O)CS)[C@@H](c3cccc(OCCO)c3)N2C1=O,0.127 (inactive)
4,CO[C@H]1O[C@H](CO)[C@@H](OC(=O)Nc2ccccc2-c2ccccc2)[C@H](OC(=O)Nc2ccccc2)[C@H]1OC(=O)Nc1ccccc1,0.877 (inactive)
5,CC(C)=C1C(=O)C(c2ccccc2)=C2CN3C(=O)N(CCc4ccccc4)C(=O)[C@]3(C)[C@H]21,-1.43 (inactive)
6,C[C@]1(C(=O)O)c2ccccc2C(=O)N(Cc2cc(F)cc(C(F)(F)F)c2)[C@H]1c1ccc(CO)cc1,0.235 (inactive)
7,CN(C)CCCNC(=O)[C@@]1(Cc2ccccc2I)c2ccccc2C(=O)N(C2CCCCC2)[C@H]1c1ccc(CO)cc1,2.14 (inactive)
8,C#CCN1[C@@H](Cc2ccccc2)C(=O)O[C@H](Cc2ccccc2)[C@@H]1/C=C/C1CC1,-0.693 (inactive)
9,CCCc1cc2c(n1CCc1ccc(Cl)cc1)C(C)C1CN(C(=O)c3ccccc3)C(C)(C(=O)OC)C21 (stereo not given),-1 (inactive)
10,CN1C(=O)[C@@H]2[C@@H](CC(COc3ccccc3)=C3[C@@H](CCc4ccccc4)OB(O)C[C@@H]32)C1=O,-0.0562 (inactive)
11,CC(C)(C)OC(=O)CC[C@]1(C(=O)NCC(O)CO)N=C(c2ccc(OCCCO)cc2)O[C@H]1c1ccccc1N=[N+]=[N-] (stereo not given in full),2.2 (inactive)
12,COc1ccc([Si](C)(C)[C@H]2[C@H](CC(=O)N3CCC[C@H]3CO)O[C@@]3(C(=O)N(Cc4ccc(N5CCCCC5=O)cc4)c4ccccc43)[C@@H]2C)cc1,-0.774 (inactive)
13,C=CCOC(=O)[C@H]1[C@@H]2C(=O)O[C@@H](c3ccccc3)[C@@H](c3ccccc3)N2[C@@H](c2ccc(OCCOC(=O)[C@@H]3C[C@@H]4C(=O)N[C@@H](CCCC[N+](C)(C)C)C(=O)N4[C@@H]3c3ccc(O)cc3)cc2)[C@]12C(=O)Nc1ccc(I)cc12,0.638 (inactive)
14,O=C(NCc1ccc(F)cc1)[C@H]1C[C@H]2C(=O)N3CCC[C@H]3C(=O)N2[C@H]1c1ccc(O)cc1,0.811 (inactive)

# Assay: JC-1 mitochondrial signal, unstimulated myeloma cells – cell-based, JC-1 fluorescence, RPMI8226, 24 h, 100 nL compound, profiling panel (AID 1169)
# Conditions: JC-1 mitochondrial potential fluorescence, higher = more signal
row,Structure (SMILES),z-score
1,COC(=O)[C@@]1(Cc2ccc(F)cc2)[C@H]2c3cc(C(=O)N(C)C)n(CCc4ccc(O)c(O)c4)c3C[C@H]2CN1C(=O)c1ccccc1,-0.672
2,CCOC(=O)C1=CC[C@@H](c2ccc(OC)cc2)N(S(=O)(=O)c2ccc(C)cc2)[C@H]1c1ccc(C)cc1,0.859
3,[N-]=[N+]=NCc1ccccc1[C@@H]1OC(c2ccc(OCCCO)cc2)=N[C@]1(Cc1ccccc1N=[N+]=[N-])C(=O)O,-1.11
4,COC(=O)[C@@]1(Cc2ccccc2)[C@H]2c3cc(C(=O)N(C)C)n(CCSC(=N)N)c3C[C@H]2CN1C(=O)c1ccccc1,-0.889
5,Cc1ccc(S[C@]2(C(=O)NC(C)C)CC(=O)N(C3CCCCC3)[C@@H]2c2ccc(CO)cc2I)cc1,-0.351
6,COC(=O)C(CC#Cc1ccc2c(c1)[C@]1(C(=O)N2)[C@H](C(=O)N2CCc3cc(OC)c(OC)cc3C2)[C@H]2C(=O)O[C@H](c3ccccc3)[C@H](c3ccccc3)N2[C@@H]1c1ccccc1OCCO)C(=O)OC,-0.839
7,C=CC[C@@]12N=C(c3ccc(OCCCO)cc3)O[C@@H]1c1ccccc1N(CCC)C2=O,-1.22
8,CCC(CC)C(O)C1C=CC2C(=O)N(c3ccccc3)C(=O)C2N1Nc1ccccc1F (stereo not given),-0.231
9,C=C(COC)/C(=C/C[C@H](OC(C)=O)c1ccccc1OCCO)c1cc(C(=O)OC)ccc1OC,0.0983
10,CN(C)CCCC[C@@H]1NC(=O)[C@@H]2C[C@H](C(=O)NCCCCCN)[C@H](c3cccc(OCCO)c3)N2C1=O,-0.891
11,COC(=O)C[C@H]1O[C@@]2(C[C@@H]1[Si](C)(C)C)C(=O)N(C)c1ccccc12,-1.09
12,NC(=O)N1C(=O)C2C(C1=O)C1C=C(CCCO)C2C(C2CC2)N1Cc1sc2ccccc2c1Cl (stereo not given),-0.0842
13,CCOC(=O)C1=CCC(c2cc3ccccc3[nH]2)N(CCN2CC(C(=O)OCC)=CCC2c2cc3ccccc3[nH]2)C1 (stereo not given),-0.111
14,COCC(=C=CC[C@H](O)c1ccccc1OCCO)C[C@H](O)COCc1ccccc1,-0.138
15,COc1ccc([Si](C)(C)[C@@H]2[C@@H](CC(=O)N3CCC[C@H]3CO)O[C@]3(C(=O)N(Cc4ccc(N5CCOC5=O)cc4)c4ccccc43)[C@H]2C)cc1,-1.07
16,C=C(CCCC)C(=O)CC[C@H](OC(=O)c1ccccc1-c1ccccc1C(=O)O)c1ccc(OCCO)cc1,-0.346
17,COC(=O)[C@@]1(Cc2ccc(F)cc2)[C@H]2c3cc(C(=O)N4CCCC4)n(Cc4ccccn4)c3C[C@H]2CN1C(=O)c1ccccc1,-0.116
18,O=C1NC(=O)C2C1C=CC(C(O)c1ccc([N+](=O)[O-])cc1)N2Nc1ccccn1 (stereo not given),-0.284

row,Structure (SMILES),z-score
1,CCCC#C[Si](O[C@H](CC)c1cn(Cc2ccccc2)nn1)(C(C)C)C(C)C,0.973
2,COCCCNC(=O)[C@@]1(CCC(=O)OC(C)(C)C)COC(c2ccc(OCCCO)cc2)=N1,-0.438
3,C=C(CCCC)/C(=C/C[C@H](OC(C)=O)c1cccc(OCCO)c1)c1cnc2ccccc2c1,-0.205
4,CN(C)C(=O)[C@]1(Cc2ccccc2)N=C(c2ccc(OCCCO)cc2)O[C@@H]1c1ccccc1CN=[N+]=[N-],-1.23
5,Cc1ccc(S[C@]2(C(=O)NCc3ccccc3)CC(=O)N(Cc3ccccc3C(F)(F)F)[C@@H]2c2ccc(CO)cc2)cc1,-0.0337
6,CCCN1C(=O)[C@]2(CCC(=O)OC(C)(C)C)N=C(c3ccc(OCCCO)cc3)O[C@@H]2c2ccccc21,-1.32
7,C[N+](C)(C)CCCC[C@@H]1NC(=O)[C@H]2C[C@@H](C(=O)NCCCCCNC(=O)CS)[C@@H](c3cccc(OCCO)c3)N2C1=O,0.812
8,CO[C@H]1O[C@H](CO)[C@@H](OC(=O)Nc2ccccc2-c2ccccc2)[C@H](OC(=O)Nc2ccccc2)[C@H]1OC(=O)Nc1ccccc1,-0.747
9,CC(C)=C1C(=O)C(c2ccccc2)=C2CN3C(=O)N(CCc4ccccc4)C(=O)[C@]3(C)[C@H]21,-0.879
10,C[C@]1(C(=O)O)c2ccccc2C(=O)N(Cc2cc(F)cc(C(F)(F)F)c2)[C@H]1c1ccc(CO)cc1,0.383
11,CN(C)CCCNC(=O)[C@@]1(Cc2ccccc2I)c2ccccc2C(=O)N(C2CCCCC2)[C@H]1c1ccc(CO)cc1,-1.01
12,C#CCN1[C@@H](Cc2ccccc2)C(=O)O[C@H](Cc2ccccc2)[C@@H]1/C=C/C1CC1,-0.812
13,CCCc1cc2c(n1CCc1ccc(Cl)cc1)C(C)C1CN(C(=O)c3ccccc3)C(C)(C(=O)OC)C21 (stereo not given),-0.78
14,CN1C(=O)[C@@H]2[C@@H](CC(COc3ccccc3)=C3[C@@H](CCc4ccccc4)OB(O)C[C@@H]32)C1=O,0.122
15,CC(C)(C)OC(=O)CC[C@]1(C(=O)NCC(O)CO)N=C(c2ccc(OCCCO)cc2)O[C@H]1c1ccccc1N=[N+]=[N-] (stereo not given in full),-0.832
16,COc1ccc([Si](C)(C)[C@H]2[C@H](CC(=O)N3CCC[C@H]3CO)O[C@@]3(C(=O)N(Cc4ccc(N5CCCCC5=O)cc4)c4ccccc43)[C@@H]2C)cc1,-1.02
17,C=CCOC(=O)[C@H]1[C@@H]2C(=O)O[C@@H](c3ccccc3)[C@@H](c3ccccc3)N2[C@@H](c2ccc(OCCOC(=O)[C@@H]3C[C@@H]4C(=O)N[C@@H](CCCC[N+](C)(C)C)C(=O)N4[C@@H]3c3ccc(O)cc3)cc2)[C@]12C(=O)Nc1ccc(I)cc12,-0.767
18,O=C(NCc1ccc(F)cc1)[C@H]1C[C@H]2C(=O)N3CCC[C@H]3C(=O)N2[C@H]1c1ccc(O)cc1,0.207

# — PubChem BioAssay
